# Measured values published in paper PMC11006913.
# Tests used:
# Assay in all cases: PBM; 200 nM protein, PBS
# Conditions in all cases: dsDNA, one strand shown
# [1] = target: PROP1 (Homo sapiens, UniProt O75360 56-141)
# [2] = target: PROP1 (Homo sapiens, UniProt O75360 56-141, R99H)
# [3] = target: PROP1 (Homo sapiens, UniProt O75360 56-141, F88S)
# [4] = target: HESX1 (Homo sapiens, UniProt Q9UBX0 95-180, R109Q)
# [5] = target: VAX1 (Homo sapiens, UniProt Q5SQQ9 86-172)
# [6] = target: VAX1 (Homo sapiens, UniProt Q5SQQ9 86-172, T142I)
# [7] = target: VAX1 (Homo sapiens, UniProt Q5SQQ9 86-172, K157R)
# Chain of VAX1 (Homo sapiens, UniProt Q5SQQ9 86-172, K157R) (Q5SQQ9 86-172 K157R): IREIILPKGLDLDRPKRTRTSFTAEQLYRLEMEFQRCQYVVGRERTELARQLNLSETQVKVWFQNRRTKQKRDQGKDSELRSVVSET
# Chain of PROP1 (Homo sapiens, UniProt O75360 56-141, F88S) (O75360 56-141 F88S): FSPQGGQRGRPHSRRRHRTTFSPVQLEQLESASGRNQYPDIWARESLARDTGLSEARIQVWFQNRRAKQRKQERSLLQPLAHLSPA
# Chain of PROP1 (Homo sapiens, UniProt O75360 56-141, R99H) (O75360 56-141 R99H): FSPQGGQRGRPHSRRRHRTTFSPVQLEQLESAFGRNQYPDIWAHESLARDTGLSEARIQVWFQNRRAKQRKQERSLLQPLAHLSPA
# Chain of PROP1 (Homo sapiens, UniProt O75360 56-141) (O75360 56-141): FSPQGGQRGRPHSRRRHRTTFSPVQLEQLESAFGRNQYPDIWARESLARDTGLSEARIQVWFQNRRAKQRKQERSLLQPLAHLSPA
# Chain of VAX1 (Homo sapiens, UniProt Q5SQQ9 86-172) (Q5SQQ9 86-172): as the sequence (Q5SQQ9 86-172 K157R) above, with R72K counted along it
# Chain of VAX1 (Homo sapiens, UniProt Q5SQQ9 86-172, T142I) (Q5SQQ9 86-172 T142I): as the sequence (Q5SQQ9 86-172 K157R) above, with T57I, R72K counted along it
# Chain of HESX1 (Q9UBX0 95-180 R109Q): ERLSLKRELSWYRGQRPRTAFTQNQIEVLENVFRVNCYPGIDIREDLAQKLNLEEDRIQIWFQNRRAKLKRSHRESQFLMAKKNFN
sequence,measurement,setting,value
AGGCCAGG,binding signal,[1],"6.77 upbm affinity estimate (log intensity, higher = more binding, comparable within an allelic series)"
same,binding signal,[2],"6.97 upbm affinity estimate (log intensity, higher = more binding, comparable within an allelic series)"
same,binding signal,[3],"6.49 upbm affinity estimate (log intensity, higher = more binding, comparable within an allelic series)"
GGATGCAC,binding signal,[1],"6.71 upbm affinity estimate (log intensity, higher = more binding, comparable within an allelic series)"
same,binding signal,[2],"6.74 upbm affinity estimate (log intensity, higher = more binding, comparable within an allelic series)"
same,binding signal,[3],"6.83 upbm affinity estimate (log intensity, higher = more binding, comparable within an allelic series)"
GCATCTCC,binding signal,[1],"6.85 upbm affinity estimate (log intensity, higher = more binding, comparable within an allelic series)"
same,binding signal,[2],"6.93 upbm affinity estimate (log intensity, higher = more binding, comparable within an allelic series)"
same,binding signal,[3],"6.57 upbm affinity estimate (log intensity, higher = more binding, comparable within an allelic series)"
ATTATGGG,binding signal,[1],"9.26 upbm affinity estimate (log intensity, higher = more binding, comparable within an allelic series)"
same,binding signal,[2],"8.87 upbm affinity estimate (log intensity, higher = more binding, comparable within an allelic series)"
same,binding signal,[3],"7.21 upbm affinity estimate (log intensity, higher = more binding, comparable within an allelic series)"
CCTTCGGC,binding signal,[1],"6.66 upbm affinity estimate (log intensity, higher = more binding, comparable within an allelic series)"
same,binding signal,[2],"6.64 upbm affinity estimate (log intensity, higher = more binding, comparable within an allelic series)"
same,binding signal,[3],"6.53 upbm affinity estimate (log intensity, higher = more binding, comparable within an allelic series)"
AATCACAT,binding signal,[1],"9.48 upbm affinity estimate (log intensity, higher = more binding, comparable within an allelic series)"
same,binding signal,[3],"7.46 upbm affinity estimate (log intensity, higher = more binding, comparable within an allelic series)"
AATCAATT,binding signal,[4],"8.86 upbm affinity estimate (log intensity, higher = more binding, comparable within an allelic series)"
AATTCAAC,binding signal,[1],"8.25 upbm affinity estimate (log intensity, higher = more binding, comparable within an allelic series)"
same,binding signal,[2],"7.78 upbm affinity estimate (log intensity, higher = more binding, comparable within an allelic series)"
same,binding signal,[3],"7.25 upbm affinity estimate (log intensity, higher = more binding, comparable within an allelic series)"
ATCAACGG,binding signal,[5],"9.55 upbm affinity estimate (log intensity, higher = more binding, comparable within an allelic series)"
GCTCCTCC,binding signal,[1],"6.62 upbm affinity estimate (log intensity, higher = more binding, comparable within an allelic series)"
same,binding signal,[2],"6.55 upbm affinity estimate (log intensity, higher = more binding, comparable within an allelic series)"
same,binding signal,[3],"6.45 upbm affinity estimate (log intensity, higher = more binding, comparable within an allelic series)"
GCTCGGAC,binding signal,[1],"6.55 upbm affinity estimate (log intensity, higher = more binding, comparable within an allelic series)"
same,binding signal,[2],"6.66 upbm affinity estimate (log intensity, higher = more binding, comparable within an allelic series)"
same,binding signal,[3],"6.68 upbm affinity estimate (log intensity, higher = more binding, comparable within an allelic series)"
CCGCACCC,binding signal,[1],"6.68 upbm affinity estimate (log intensity, higher = more binding, comparable within an allelic series)"
same,binding signal,[2],"6.9 upbm affinity estimate (log intensity, higher = more binding, comparable within an allelic series)"
same,binding signal,[3],"6.69 upbm affinity estimate (log intensity, higher = more binding, comparable within an allelic series)"
AGGGCCGC,binding signal,[1],"6.72 upbm affinity estimate (log intensity, higher = more binding, comparable within an allelic series)"
same,binding signal,[2],"6.82 upbm affinity estimate (log intensity, higher = more binding, comparable within an allelic series)"
same,binding signal,[3],"6.5 upbm affinity estimate (log intensity, higher = more binding, comparable within an allelic series)"
GGAACGCC,binding signal,[1],"6.7 upbm affinity estimate (log intensity, higher = more binding, comparable within an allelic series)"
same,binding signal,[2],"6.87 upbm affinity estimate (log intensity, higher = more binding, comparable within an allelic series)"
same,binding signal,[3],"6.68 upbm affinity estimate (log intensity, higher = more binding, comparable within an allelic series)"
GACATTAC,binding signal,[1],"8.23 upbm affinity estimate (log intensity, higher = more binding, comparable within an allelic series)"
same,binding signal,[2],"7.84 upbm affinity estimate (log intensity, higher = more binding, comparable within an allelic series)"
same,binding signal,[3],"7.27 upbm affinity estimate (log intensity, higher = more binding, comparable within an allelic series)"
GGGTCGGA,binding signal,[1],"6.69 upbm affinity estimate (log intensity, higher = more binding, comparable within an allelic series)"
same,binding signal,[2],"6.78 upbm affinity estimate (log intensity, higher = more binding, comparable within an allelic series)"
same,binding signal,[3],"6.58 upbm affinity estimate (log intensity, higher = more binding, comparable within an allelic series)"
CCGAGTTA,binding signal,[1],"8.19 upbm affinity estimate (log intensity, higher = more binding, comparable within an allelic series)"
same,binding signal,[3],"7.14 upbm affinity estimate (log intensity, higher = more binding, comparable within an allelic series)"
AACTATAT,binding signal,[1],"8.71 upbm affinity estimate (log intensity, higher = more binding, comparable within an allelic series)"
same,binding signal,[3],"7.61 upbm affinity estimate (log intensity, higher = more binding, comparable within an allelic series)"
AAAAATTT,binding signal,[1],"8.27 upbm affinity estimate (log intensity, higher = more binding, comparable within an allelic series)"
same,binding signal,[2],"7.95 upbm affinity estimate (log intensity, higher = more binding, comparable within an allelic series)"
same,binding signal,[3],"7.46 upbm affinity estimate (log intensity, higher = more binding, comparable within an allelic series)"
ATGACCAA,binding signal,[1],"8.15 upbm affinity estimate (log intensity, higher = more binding, comparable within an allelic series)"
same,binding signal,[3],"7.17 upbm affinity estimate (log intensity, higher = more binding, comparable within an allelic series)"
CGGCTCCA,binding signal,[1],"6.66 upbm affinity estimate (log intensity, higher = more binding, comparable within an allelic series)"
same,binding signal,[2],"6.76 upbm affinity estimate (log intensity, higher = more binding, comparable within an allelic series)"
same,binding signal,[3],"6.74 upbm affinity estimate (log intensity, higher = more binding, comparable within an allelic series)"
AGGACACC,binding signal,[1],"6.84 upbm affinity estimate (log intensity, higher = more binding, comparable within an allelic series)"
same,binding signal,[2],"6.77 upbm affinity estimate (log intensity, higher = more binding, comparable within an allelic series)"
same,binding signal,[3],"6.75 upbm affinity estimate (log intensity, higher = more binding, comparable within an allelic series)"
TACCCTAA,binding signal,[1],"8.09 upbm affinity estimate (log intensity, higher = more binding, comparable within an allelic series)"
same,binding signal,[3],"7.04 upbm affinity estimate (log intensity, higher = more binding, comparable within an allelic series)"
GATTTAGA,binding signal,[5],"9.33 upbm affinity estimate (log intensity, higher = more binding, comparable within an allelic series)"
same,binding signal,[6],"9.17 upbm affinity estimate (log intensity, higher = more binding, comparable within an allelic series)"
same,binding signal,[7],"9.1 upbm affinity estimate (log intensity, higher = more binding, comparable within an allelic series)"
CCTTCGCC,binding signal,[5],"7.18 upbm affinity estimate (log intensity, higher = more binding, comparable within an allelic series)"
same,binding signal,[6],"7.38 upbm affinity estimate (log intensity, higher = more binding, comparable within an allelic series)"
same,binding signal,[7],"7.16 upbm affinity estimate (log intensity, higher = more binding, comparable within an allelic series)"
